NSD2 inh – blocks human NSD2 histone methyltransferase activity; O96028; inhibition, % at 12.5 µM; NSD2-SET H3K36me1 DELFIA fluorescence, biochemical; 44,000 tested, 0.07% active; in the data active = inhibition above about 54%, passing the limit was not always enough;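 also: inhibitors reduce the monomethyl H3K36 fluorescence signal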
Target sequence (O96028 whole entry, looked up): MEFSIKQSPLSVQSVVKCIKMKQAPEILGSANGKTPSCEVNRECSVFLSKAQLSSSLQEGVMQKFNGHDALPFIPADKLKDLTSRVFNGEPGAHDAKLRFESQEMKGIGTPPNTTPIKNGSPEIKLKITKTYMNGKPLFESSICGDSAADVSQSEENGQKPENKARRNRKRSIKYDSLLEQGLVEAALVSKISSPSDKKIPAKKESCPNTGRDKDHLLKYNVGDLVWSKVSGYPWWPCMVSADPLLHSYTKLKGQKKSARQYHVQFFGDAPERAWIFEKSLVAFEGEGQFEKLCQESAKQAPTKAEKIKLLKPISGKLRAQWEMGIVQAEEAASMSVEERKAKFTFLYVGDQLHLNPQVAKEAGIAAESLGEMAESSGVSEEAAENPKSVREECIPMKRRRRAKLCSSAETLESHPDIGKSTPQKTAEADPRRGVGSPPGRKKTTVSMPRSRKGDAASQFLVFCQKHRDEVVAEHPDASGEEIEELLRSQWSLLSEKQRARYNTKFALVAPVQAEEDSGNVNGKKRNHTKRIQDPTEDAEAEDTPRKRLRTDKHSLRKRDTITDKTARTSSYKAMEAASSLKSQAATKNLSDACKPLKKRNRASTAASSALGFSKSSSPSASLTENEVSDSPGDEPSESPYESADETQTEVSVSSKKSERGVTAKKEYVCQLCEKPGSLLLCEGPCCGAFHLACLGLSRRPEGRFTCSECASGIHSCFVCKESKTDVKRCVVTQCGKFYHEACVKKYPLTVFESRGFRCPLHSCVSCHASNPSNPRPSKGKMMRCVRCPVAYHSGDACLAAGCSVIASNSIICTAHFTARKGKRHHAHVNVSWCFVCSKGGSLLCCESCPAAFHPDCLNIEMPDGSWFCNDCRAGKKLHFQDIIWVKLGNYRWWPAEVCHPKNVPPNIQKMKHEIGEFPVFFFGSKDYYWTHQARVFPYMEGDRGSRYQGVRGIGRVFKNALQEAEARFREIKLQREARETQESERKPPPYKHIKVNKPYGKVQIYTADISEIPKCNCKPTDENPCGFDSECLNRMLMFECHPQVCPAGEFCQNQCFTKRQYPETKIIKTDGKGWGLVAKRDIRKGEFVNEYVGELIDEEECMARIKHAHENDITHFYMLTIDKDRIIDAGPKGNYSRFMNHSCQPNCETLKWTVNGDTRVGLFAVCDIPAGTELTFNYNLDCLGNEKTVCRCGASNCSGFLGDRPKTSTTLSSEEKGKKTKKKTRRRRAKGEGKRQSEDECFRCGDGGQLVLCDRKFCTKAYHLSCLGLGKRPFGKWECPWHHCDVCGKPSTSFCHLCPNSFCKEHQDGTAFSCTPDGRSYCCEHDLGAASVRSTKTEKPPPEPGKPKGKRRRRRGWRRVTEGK
Large screens that a line does not name were inactive. Shown is part of a subset that was picked to be rich in hits.

O=C(/C=C/c1ccc(OCCc2cccs2)cc1)NO	none
O=C(N/N=C/c1ccc(B(O)O)cc1)c1ccccn1	none
COc1cc([C@H]2OC[C@H]3[C@@H]2CO[C@H]3c2ccc(OC)c(OC)c2)ccc1O	none
COc1cc(O[C@@H]2O[C@H](CO)[C@@H](O)[C@H](O)[C@H]2O)cc(OC)c1OC	none
O=C(CCCCC(=O)N/N=C/c1cccnc1)NO	none
O[C@@H]1[C@@H](O)[C@H](OC/C=C/c2ccccc2)O[C@H](CO[C@@H]2OC[C@H](O)[C@H](O)[C@H]2O)[C@H]1O	none
O=c1c(O[C@@H]2O[C@H](CO)[C@@H](O)[C@H](O)[C@H]2O)c(-c2ccc(O)c(O)c2)oc2cc(O)cc(O)c12	none
CC(C)=CCc1cc(O[C@@H]2O[C@H](CO)[C@@H](O)[C@H](O)[C@H]2O)cc(CC=C(C)C)c1C(O)C(=O)O (stereo partly specified)	NSD2 inh 61
COC(=O)CCCCCCC(=O)N/N=C/c1ccc([N+](=O)[O-])s1	none
C/C=C1/[C@H](O[C@@H]2O[C@H](CO)[C@@H](O)[C@H](O)[C@H]2O)OC=C(C(=O)OC)[C@H]1CC(=O)OCC(C)[C@@H]1C[C@H]2OC(=O)C3=CO[C@@H](O[C@@H]4O[C@H](CO)[C@@H](O)[C@H](O)[C@H]4O)/C(=C/C)[C@@H]3CC(=O)OC[C@@H]1[C@H]2C (stereo partly specified)	none
COc1cc(O)cc(OC)c1/C=N/NC(=O)CCCCC(=O)NO	none
CC1(C)CC[C@]2(C(=O)O[C@@H]3O[C@H](CO)[C@@H](O)[C@H](O)[C@H]3O)CC[C@]3(C)C(=CCC4[C@@]5(C)C[C@@H](O)[C@H](O)C(C)(C)C5CC[C@]43C)C2[C@@H]1O (stereo partly specified)	none
NC(=O)COc1ccc(/C=N/NC(=O)c2ccc(C(=O)NO)cc2)cc1	none
COc1c(OC2OC(CO)C(O)C(O)C2O)cc(O)c2c1OC(c1ccccc1)CC2=O (stereo unspecified)	none
O=C1CC(c2ccc(O)cc2)Oc2cc(O[C@@H]3O[C@H](CO)[C@@H](O)[C@H](O)[C@H]3O)cc(O)c21 (stereo partly specified)	none
C/C=C1/CN2CCC1C(CO)(C(=O)OC)c1[nH]c3ccccc3c1C2 (stereo unspecified)	none
COC(=O)C1=CO[C@@H](OC2OC(O)C(O)C(O)C2CO)[C@H]2[C@@H]1C=CC21C=C([C@H](C)O)C(=O)O1 (stereo partly specified)	none
C=C1[C@H]2CC[C@@]3(C)[C@H](c4ccoc4)OC(=O)C[C@]13O[C@H]1C[C@H](O)C(C)(C)[C@H](CC(=O)OC)[C@]12C	none
CC(=O)c1c(O)cc(O[C@@H]2O[C@H](CO)[C@@H](O)[C@H](O)[C@H]2O)cc1O	none
N#C/C(=C\c1ccc(C2=CCOc3ccccc32)s1)S(=O)(=O)c1ccccc1	none
O=c1c(O[C@@H]2O[C@H](CO)[C@H](O)[C@H](O)[C@H]2O)c(-c2cc(O)c(O)c(O)c2)oc2cc(O)cc(O)c12	NSD2 inh 85
CCOC(=O)c1c(C)sc2c(C)c(C)[nH]c12	none
CO[C@@H]1C=C[C@@]23c4cc5c(cc4CN(CC2O)[C@H]3C1)OCO5 (stereo partly specified)	none
Cc1ccc(C2=NC3(CCN(C(=O)OC(C)(C)C)CC3)NC2=S)cc1	none
C=C[C@@]1(C)C[C@@]2(OC[C@@]3(C)O[C@@H]23)Oc2c1c(=O)oc1cccc(C)c21	none
CC(C)=CCc1c(O[C@@H]2O[C@H](CO)[C@@H](O)[C@H](O)[C@H]2O)cc(O)c2c1O[C@H](c1ccc(O)cc1)CC2=O	NSD2 inh 70
COc1cccc2c1oc(=O)c1c(NC(C)=O)nc(-c3cccs3)nc12	none
C=CCSc1n[nH]c(=O)n1-c1cccc(Cl)c1	none
C=C1C(=O)OC2CC(C)C3(/C=C/C(C)=O)OC3CC12 (stereo unspecified)	none
CC1OC(OC2C(O)C(CO)OC(O[C@H]3CC[C@@]4(C)C(CC[C@]5(C)C4CC=C4C6CC(C)(C)CC[C@]6(C(=O)OC6OCC(OC7OCC(O)C(O)C7O)C(O)C6O)CC[C@]45C)C3(C)C)C2O)C(O)C(OC2OCC(O)(CO)C2O)C1O (stereo partly specified)	none
COC(=O)C1=COC(O[C@@H]2O[C@H](CO)[C@@H](O)[C@H](O)[C@H]2O)[C@H]2[C@@H]1[C@H](OC(=O)CCc1ccc(O)cc1)C[C@]2(C)O (stereo partly specified)	none
CCOc1cccc(NC(=O)C2CC(=O)N(/N=C(\C)c3ccc(Br)s3)C(=N)S2)c1 (stereo unspecified)	none
CC1OC(O[C@H]2[C@@H](O)C[C@@]3(C)C([C@H](O)C[C@]4(C)C3CC=C3[C@@H]5CC(C)(C)CC[C@]5(C(=O)OC5OC(C)C(OC6OCC(OC7OCC(O)C(OC8OCC(O)C(O)C8O)C7O)C(O)C6O)C(O)C5O)CC[C@]34C)[C@]2(C)CO)C(O)C(OC2OC(CO)C(O)C(O)C2O)C1O (stereo partly specified)	none
CC1CCC2(CC1)Oc1ccccc1C1CC(c3ccco3)=NN12 (stereo unspecified)	none
Cc1ccc(N=C2NC(=O)CC(C(=O)Nc3ccc(Cl)cc3)S2)cc1C (stereo unspecified)	none
COc1ccc(CNC2C3CC4CC(C3)CC2C4)c(OC)c1C (stereo unspecified)	none
O=C(NO)c1ccc(C(=O)N/N=C/c2ccc(OCCO)cc2)cc1	none
COC(=O)C1=COC(OC2OC(CO)C(O)C(O)C2O)C2C1C=CC2(O)CO (stereo unspecified)	NSD2 inh 60
C[C@@H]1CC[C@]2(C(=O)OC3OC(CO)C(OC4OC(CO)C(O)C(O)C4O)C(O)C3O)CC[C@]3(C)C(=CCC4[C@@]5(C)CC[C@H](O)[C@](C)(C(=O)O)C5CC[C@]43C)C2[C@]1(C)O (stereo partly specified)	none
O=C(CCc1ccc(O)cc1)CC(CCc1ccc(O)cc1)O[C@@H]1O[C@H](CO)[C@@H](O)[C@H](O)[C@H]1O (stereo partly specified)	none
O=C(CCCCCC(=O)N/N=C/c1cccnc1Cl)NO	none
COC(=O)C1=CO[C@@H](O[C@@H]2O[C@H](CO)[C@@H](O)[C@H](O)[C@H]2O)[C@H]2[C@@H]1[C@H](OC(C)=O)C[C@]2(C)O	none
CC1(C)CC[C@]2(C(=O)O[C@@H]3O[C@H](CO)[C@@H](O)[C@H](O)[C@H]3O)CC[C@]3(C)C(=CCC4[C@@]5(C)C[C@@H](O)[C@H](O)[C@@](C)(CO)C5[C@H](O)C[C@]43C)C2C1 (stereo partly specified)	none
CC(C)(C)OC(=O)N1C[C@@H]2C(NC(=O)c3nsc(Cl)c3Cl)[C@@H]2C1 (stereo partly specified)	none
COC(=O)CCCCCCC(=O)N/N=C/c1cccnc1	none
Nc1nc(SCc2nnc(Nc3ccccc3)s2)nc2sc3c(c12)CCC3	none
O=C(CCCCCCC(=O)Nc1ccccc1O)N/N=C/c1coc2ccccc2c1=O	none
COC(=O)[C@H]1CC[C@H](OC(C)=O)[C@]2(C)CC[C@@H](C(C)C)[C@@H](OC(=O)/C=C/c3ccccc3)C12 (stereo partly specified)	none
